# Assay results reported in PubChem BioAssay.
# Calls of active or inactive are those of the source. Rule as the data show it, unless noted: active = inhibition above about 30%; inactive = the rest.
# Columns and labels:
# [1] = SK-BR-3 cell growth inhibitors, pilot screen, 24 h, human (AID 572;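 active = viability at or below 10% of carrier control in both of two separate runs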;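 also: compound exposure lasted between 18 and 24 h rather than exactly 24 h; 100% = carrier-treated control wells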); settings: SK-BR-3 viability, CellTiter-Glo luminescence, at 10 µM, stronger effect = lower value
# [2] = HUVEC growth inhibition – cell-based, human, primary screen (AID 575;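 active = viability at or below 30% in both replicate assays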;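 also: 100% = median of untreated cell wells with 0.1% DMSO on each plate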); settings: HUVEC proliferation, CellTiter-Glo luminescence, 72 h; at 10 µM; stronger effect = lower value
# [3] = reversal of MRP1-mediated doxorubicin resistance, pilot screen, H69AR cells, doxorubicin co-treatment (AID 601;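 active = viability loss from added drug above about 55%, and viability with drug at most 40%, in both replicates, limit read from the data, passing the limit was not always enough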); settings: CellTiter-Glo, 72 h, at 10 µM; for differential viability (reversal): stronger effect = higher value
# [4] = 384-well plate pilot, post-Golgi transport modulator project, inhibition of yeast transport mutant growth (AID 636; in the data active = inhibition above about 31%); settings: absorbance 615 nm, about 18 h, stronger effect = higher value
# [5] = growth suppression of yeast trafficking mutant, preliminary HTS, modulators of trafficking downstream of Golgi apparatus project, 1536-format plate, OD 615 nm (AID 637); settings: yeast transport mutant growth, absorbance 615 nm, 18 h; stronger effect = higher value
# [6] = H69AR cells + 2 uM doxorubicin, measured here: viability with 2 uM doxorubicin, stronger effect = lower value
# [7] = H69AR cells, compound alone cytotoxicity
Compound,viability [1],viability [2],differential viability (reversal) ([3]; H69AR cells + 2 uM doxorubicin),"viability [3, 6] [%]","viability [3, 7] [%]",inhibition [4],inhibition [5]
O=S1(=O)Nc2c(ccc3cccnc23)-c2ccccc21,122% (inactive),8.06% (active),-6.77% (inactive),56,49.2,-7.5% (inactive),9.84% (inactive)
CN1CCN(CCCN2c3ccccc3Sc3ccc(C(F)(F)F)cc32)CC1,91% (inactive),2.21% (active),-3.17% (inactive),4.2,1.03,1.43% (inactive),53.8% (active)
COc1ccccc1NC(=O)C1=C(C)NC(SCC(=O)c2ccc(C)cc2)=C(C#N)C1c1ccco1 (stereo not drawn),81% (inactive),72.5% (inactive),0.78% (inactive),16.8,17.6,1.1% (inactive),-3.64% (inactive)
CSc1ccc(-c2cc(=O)c3ccccc3o2)cc1,110% (inactive),48.1% (inactive),-16.6% (inactive),73.6,56.9,-4.13% (inactive),-4.55% (inactive)
COc1ccc(-c2ccc(-c3noc(-c4ccccc4OC)n3)c(OC)n2)cc1,62% (inactive),63.9% (inactive),-2.01% (inactive),64.9,62.9,-4.59% (inactive),18.9% (inactive)
O=C(Nc1cccc(-c2nnc(-c3ccccc3)o2)c1)C1CCCCC1,88% (inactive),82.8% (inactive),0.7% (inactive),53.3,54,-8.49% (inactive),3.55% (inactive)
CCOC(=O)C1CCN(CC(=O)Nc2c(C(=O)OC)[nH]c3ccc(Cl)cc23)CC1,103% (inactive),65.5% (inactive),34.9% (inactive),23.5,58.4,-4.4% (inactive),3.09% (inactive)
COc1ccc2cc(C(c3nnnn3C(C)(C)C)N3CCc4ccccc4C3)c(=O)[nH]c2c1 (stereo not drawn),81% (inactive),48.3% (inactive),26% (inactive),23.1,49.1,-5.33% (inactive),-2.36% (inactive)
COc1ccc(CSCCN)cc1Cl,113% (inactive),105% (inactive),-18.3% (inactive),57.5,39.2,-7.33% (inactive),-2% (inactive)
COC(=O)c1ccc(CSc2ncnc3c2nnn3-c2ccc(OC)cc2)o1,87.5% (inactive),88% (inactive),-10.7% (inactive),71.6,60.9,-1.97% (inactive),6.07% (inactive)
O=C(Nc1ccc(-c2nc3ncccc3o2)cc1)c1ccc(Br)o1,97% (inactive),104% (inactive),-4.05% (inactive),53.2,49.2,-2.13% (inactive),-0.36% (inactive)
CC(=O)[C@H]1CC[C@H]2[C@@H]3CCC4=CC(=O)CC[C@]4(C)[C@H]3CC[C@]12C,93% (inactive),49.4% (inactive),-3.29% (inactive),50.5,47.2,5.06% (inactive),-1% (inactive)
N#C/C(=C\c1ccc(O)c(O)c1)C(=O)NCCCc1ccccc1,88% (inactive),43.4% (inactive),-33.4% (inactive),78,44.6,1.04% (inactive),5.5% (inactive)
COc1ccc2c(c1OC)C(=O)O[C@@H]2[C@H]1c2c(cc3c(c2OC)OCO3)CCN1C,98% (inactive),80.8% (inactive),-52.2% (inactive),84.1,31.9,-6.36% (inactive),-3.5% (inactive)
Oc1c(I)cc(Cl)c2cccnc12,84% (inactive),8.13% (active),-10.4% (inactive),46.2,35.8,4.55% (inactive),8.83% (inactive)
CCCCCC(=O)O[C@]1(C(C)=O)CC[C@H]2[C@@H]3CCC4=CC(=O)CC[C@]4(C)[C@H]3CC[C@@]21C,93% (inactive),4.16% (active),20.6% (inactive),2.59,23.1,5.84% (inactive),-2% (inactive)
CCOC(=O)c1[nH]c2ccc(Br)cc2c1NC(=O)CCN1CCC(C(=O)OCC)CC1,115% (inactive),77.3% (inactive),12% (inactive),33.2,45.2,-2.53% (inactive),1.27% (inactive)
COC(=O)c1[nH]c2ccc(C)cc2c1NC(=O)CN1CCCC(C)(C)C1,125% (inactive),77.6% (inactive),-3% (inactive),42.2,39.1,-5.87% (inactive),4.91% (inactive)
C=C(C)C1Cc2c(C)nn(-c3nc(C)cc(C)n3)c2C1 (stereo not drawn),105% (inactive),71.7% (inactive),-21.4% (inactive),73.7,52.3,-6.58% (inactive),13.4% (inactive)
O=C(Cn1c(=O)oc2ccccc21)Nc1ccc(S(=O)(=O)N2CCCCC2)cc1,106% (inactive),89.2% (inactive),5.17% (inactive),59.9,65.1,1.92% (inactive),-2.58% (inactive)

Compound,viability [1],viability [2],differential viability (reversal) ([3]; H69AR cells + 2 uM doxorubicin),"viability [3, 6] [%]","viability [3, 7] [%]",inhibition [4],inhibition [5]
COc1ccc(-c2ccc(-c3noc(-c4cccs4)n3)c(OC)n2)cc1,77% (inactive),98.8% (inactive),-5.54% (inactive),70.1,64.6,-7.43% (inactive),-8.73% (inactive)
O=C(CSc1nc2cc(S(=O)(=O)N3CCOCC3)ccc2o1)NC1CCCc2ccccc21 (stereo not drawn),61% (inactive),84.7% (inactive),-4.17% (inactive),74.4,70.2,-3.6% (inactive),-5.82% (inactive)
CC(C)CCn1c(SCC#N)nc2c(sc3ccccc32)c1=O,102% (inactive),41.2% (inactive),2.2% (inactive),53.6,55.8,-2.24% (inactive),-7.14% (inactive)
CC1CCN(CCc2nc3cc(NS(=O)(=O)c4ccc(F)cc4)ccc3n2C)CC1,89% (inactive),77.6% (inactive),-3.08% (inactive),55.5,52.4,-2.33% (inactive),0.97% (inactive)
CC(=O)O[C@H]1C(=O)[C@]2(C)[C@H]([C@H](OC(=O)c3ccccc3)[C@]3(O)C[C@H](OC(=O)[C@H](O)[C@@H](NC(=O)c4ccccc4)c4ccccc4)C(C)=C1C3(C)C)[C@]1(OC(C)=O)CO[C@@H]1C[C@@H]2O,67% (inactive),38.8% (inactive),-69.2% (inactive),81.8,12.6,0.52% (inactive),-0.67% (inactive)
O=C(Nc1cnn(C23CC4CC(CC(C4)C2)C3)c1)c1cnn2c(C(F)(F)F)cc(-c3ccco3)nc12,95% (inactive),58% (inactive),1.52% (inactive),51.8,53.3,-0.82% (inactive),8.39% (inactive)
Cn1c(=O)cc(OCCCC(=O)Nc2ccc3c(c2)OCCO3)c2ccccc21,101% (inactive),85.1% (inactive),-5.2% (inactive),70.7,65.5,-1.04% (inactive),-6.39% (inactive)
COc1cc(C2Nc3cccc4cccc(c34)N2)cc(OC)c1O,92.5% (inactive),57.5% (inactive),-14.8% (inactive),70,55.2,-0.92% (inactive),-4.76% (inactive)
CN1CCN(c2ccc(Cl)cc2NC(=O)c2cccc(S(=O)(=O)N(C)C)c2)CC1,93% (inactive),71.6% (inactive),43.3% (inactive),24.6,67.9,-5.47% (inactive),1.27% (inactive)
CCOC(=O)N1CCC(NC(=O)c2ccc3c(c2)sc2nc(-c4cccc(OC)c4)cn23)CC1,80% (inactive),52% (inactive),8.43% (inactive),41.5,49.9,-1.95% (inactive),-0.98% (inactive)
CCOC(=O)N1CCC(=C2c3ccc(Cl)cc3CCc3cccnc32)CC1,116% (inactive),52.7% (inactive),–,–,–,1.95% (inactive),12.2% (inactive)
CCN(CC)c1ccc2c(c1)CCCN2,86.5% (inactive),95.9% (inactive),-13.2% (inactive),56.6,43.4,-4.21% (inactive),1.64% (inactive)
CC(=O)O[C@@]12CO[C@@H]1C[C@H](O)[C@@]1(C)C(=O)[C@H](O)C3=C(C)[C@@H](OC(=O)[C@H](O)[C@@H](NC(=O)OC(C)(C)C)c4ccccc4)C[C@](O)([C@@H](OC(=O)c4ccccc4)[C@H]21)C3(C)C,130% (inactive),40.7% (inactive),-79.6% (inactive),98.8,19.2,-4.03% (inactive),-2.33% (inactive)
COc1ccccc1C(=O)NCC(c1cccnc1)N(C)C (stereo not drawn),108% (inactive),96% (inactive),–,–,–,-7.12% (inactive),-1.27% (inactive)
CN(C)CCCN1c2ccccc2Sc2ccc(Cl)cc21,71% (inactive),2.62% (active),-26.7% (inactive),28.3,1.67,-0.91% (inactive),7.17% (inactive)
C=CCOc1ccc(CN(C)CC(=O)N(CC(C)C)c2c(N)n(CC(C)C)c(=O)[nH]c2=O)cc1,99% (inactive),99.6% (inactive),–,–,–,-6.16% (inactive),2% (inactive)
N#Cc1cc2ccc(N3CCOCC3)cc2cc1C#N,85% (inactive),4.27% (active),-33.5% (inactive),76.9,43.4,-0.91% (inactive),-3% (inactive)
Cc1[nH]nc2c1C1(C(=O)N(Cc3ccc(Cl)cc3)c3ccccc31)C(C#N)=C(N)O2 (stereo not drawn),94% (inactive),90% (inactive),-39.8% (inactive),92,52.2,-4.32% (inactive),0.18% (inactive)
OCCN1CCN(CCCN2c3ccccc3Sc3ccc(Cl)cc32)CC1,53% (inactive),1.56% (active),-3.86% (inactive),5.27,1.41,-3.38% (inactive),47.3% (active)
COc1ccc(CCN(C)CCCC(C#N)(c2ccc(OC)c(OC)c2)C(C)C)cc1OC (stereo not drawn),73% (inactive),66.8% (inactive),–,–,–,-2.34% (inactive),-0.5% (inactive)
